# Bioassay records (PubChem BioAssay)
# Shown are actives, neighbours in structure and some others; about 1.2% of the full set was active somewhere.
# miR122 inh: blocks miR-122 activity in Huh7 sensor cells. Huh7 miR-122 Renilla luciferase sensor, 48 h; neutral wells = 0, positive control = 100. activation (reporter increase), % at 12.5 µM. 340,000 compounds, 0.3% hits. AID 602342;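 active = mean replicate activation score at least 90 and every replicate individually at or above 90; inconclusive = only one of the two criteria met; inactive = neither criterion met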;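 also: higher luciferase means less miR-122 activity so hits act as miR-122 inhibitors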
# NSD2 inh: NSD2 (human) methyltransferase inhibition; inhibition, % at 12.5 µM; O96028; NSD2 peptide methylation, AlphaScreen, 120 min; 310,000 compounds, 0.54% hits; AID 743445; in the data active = inhibition above about 50%
# Target sequence (O96028 whole entry, looked up): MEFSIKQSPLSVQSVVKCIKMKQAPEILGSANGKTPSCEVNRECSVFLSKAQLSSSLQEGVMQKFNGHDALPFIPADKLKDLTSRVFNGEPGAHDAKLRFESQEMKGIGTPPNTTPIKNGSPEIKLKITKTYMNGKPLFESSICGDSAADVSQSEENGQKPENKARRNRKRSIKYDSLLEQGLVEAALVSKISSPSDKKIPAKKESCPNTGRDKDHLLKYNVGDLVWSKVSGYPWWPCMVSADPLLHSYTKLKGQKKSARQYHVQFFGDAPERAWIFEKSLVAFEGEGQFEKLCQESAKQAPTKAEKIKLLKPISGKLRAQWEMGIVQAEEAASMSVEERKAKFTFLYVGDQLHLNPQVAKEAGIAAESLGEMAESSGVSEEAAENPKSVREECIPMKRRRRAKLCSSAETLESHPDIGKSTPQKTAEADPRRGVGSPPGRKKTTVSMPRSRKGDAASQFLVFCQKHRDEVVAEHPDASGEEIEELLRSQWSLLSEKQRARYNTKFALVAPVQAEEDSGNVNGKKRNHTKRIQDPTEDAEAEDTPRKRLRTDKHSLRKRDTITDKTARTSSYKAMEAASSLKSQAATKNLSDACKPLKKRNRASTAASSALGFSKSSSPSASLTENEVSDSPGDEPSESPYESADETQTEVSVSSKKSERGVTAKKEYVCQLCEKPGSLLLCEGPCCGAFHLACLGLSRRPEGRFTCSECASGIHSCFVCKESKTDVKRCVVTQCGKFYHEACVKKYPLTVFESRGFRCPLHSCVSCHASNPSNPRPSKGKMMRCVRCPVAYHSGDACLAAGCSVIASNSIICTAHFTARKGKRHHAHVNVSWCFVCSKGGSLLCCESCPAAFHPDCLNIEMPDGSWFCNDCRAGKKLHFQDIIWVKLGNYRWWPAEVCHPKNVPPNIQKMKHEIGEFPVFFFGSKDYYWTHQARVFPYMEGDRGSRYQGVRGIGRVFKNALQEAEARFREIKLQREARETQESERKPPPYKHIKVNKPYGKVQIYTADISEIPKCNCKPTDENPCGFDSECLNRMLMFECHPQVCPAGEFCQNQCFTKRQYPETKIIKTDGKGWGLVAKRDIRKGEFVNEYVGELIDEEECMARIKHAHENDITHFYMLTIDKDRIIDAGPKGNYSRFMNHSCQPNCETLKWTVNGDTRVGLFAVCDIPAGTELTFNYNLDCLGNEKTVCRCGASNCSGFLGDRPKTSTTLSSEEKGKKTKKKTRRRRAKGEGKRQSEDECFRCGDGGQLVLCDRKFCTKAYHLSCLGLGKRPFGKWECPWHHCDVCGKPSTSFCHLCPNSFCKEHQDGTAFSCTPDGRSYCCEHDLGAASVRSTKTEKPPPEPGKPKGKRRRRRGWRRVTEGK
# PglD DTNB: PglD (C. jejuni) enzyme inhibition | purified PglD enzyme, DTNB colorimetric CoA detection | inhibition, % at 12.5 µM | 360,000 compounds, 0.098% hits | AID 602405; in the data active = inhibition above about 16%, passing the limit was not always enough; inconclusive = no clear call, values can overlap the other calls
# Statin myotox sup: protects C2C12 myotubes from simvastatin toxicity. 330,000 compounds, 0.78% hits. rescue of ATP level, % at 7.49 µM. ATP luminescence, 48 h; scaled: DMSO 0, geranylgeraniol control 100. AID 602340;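 active = mean ATP rescue above about 67%, or every replicate alone reaching that limit, limit read from the data, passing the limit was not always enough; inconclusive = no clear call, values can overlap the other calls; inactive = mean under the limit and some replicate under it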;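 also: myotubes were challenged with 10 µM simvastatin during compound exposure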
# Alpha artifact: interferes with AlphaScreen signal, flagging NSD2 false positives; 1,500 compounds, 9.4% hits; AC35, µM (top dose mostly 10 µM); shares compounds with NSD2 inh; AID 1053174; AlphaScreen artifact counterscreen, preloaded methylated H4 peptide; call rule not given here
# Numbers stand for hits; 0 = inactive; ? = inconclusive; - = no result shown.
SMILES,miR122 inh,NSD2 inh,PglD DTNB,Statin myotox sup,Alpha artifact
CCN(CC)c1ccc(NC(=O)COC(=O)c2ccc3ccccc3n2)cc1,-,107,0,0,0
O=C(Nc1nccs1)[C@H]1[C@H](CO)[C@H]2Cn3c(cccc3=O)[C@@H]1N2C(=O)C1CCC1,0,-,0,0,-
Cc1ccc(N2CN=c3s/c(=C\c4ccccn4)c(=O)n3C2)cc1,0,59,0,0,0
COc1ccccc1CNS(=O)(=O)c1cc(CN2C(=O)c3cccnc3C2=O)ccc1OC,0,0,0,0,-
C[C@H](CO)N1C[C@H](C)[C@H](CN(C)S(=O)(=O)c2ccc(F)cc2)OCCCC[C@H](C)Oc2ccc(NS(=O)(=O)c3ccccc3)cc2C1=O,0,-,0,0,-
CC1=NN(c2cc(Cl)c(S(=O)(=O)O)cc2Cl)C(=O)C1,0,0,0,0,-
C/C(=C\C(=O)c1ccccc1)Nc1ccc(O)cc1,0,78,-,0,0
COc1ccc(-c2nnc3n2N=C(C)CS3)cc1,0,68,0,0,0
CCOC(=O)c1cc(S(=O)(=O)Nc2ccc(OC)cc2OC)cn1C,0,56,0,0,0
C[C@@H]1CN([C@@H](C)CO)C(=O)Cc2cc(NS(=O)(=O)c3ccc(F)cc3)ccc2O[C@@H]1CN(C)Cc1ccc(C(=O)Nc2ccccc2N)cc1,0,-,0,0,-
O=C(COc1ccccc1)Nc1ccc(S(=O)(=O)N2CCCCCC2)cc1,0,0,0,0,-
O=C(O)c1cc(N/N=C/c2ccc3c(c2)OCO3)ccc1Cl,-,75,-,-,0
Cc1ccc(S(=O)(=O)Nc2cccc3c2O[C@@H](CN(C)S(=O)(=O)c2ccccc2)[C@@H](C)CN([C@@H](C)CO)C3=O)cc1,0,-,0,0,-
COc1ccc(NC(=O)Cn2cnc3c(cnn3-c3ccc(C)c(C)c3)c2=O)c(OC)c1,-,0,0,0,-
C[C@H](CO)N1C[C@H](C)[C@H](CN(C)S(=O)(=O)c2cccs2)Oc2ccc(NS(=O)(=O)c3ccc(F)cc3)cc2CC1=O,0,-,0,0,-
O=C1O[C@H](c2ccccc2)[C@H](c2ccccc2)N2[C@H]1[C@@H](C(=O)N1CCCCCCC1)[C@]1(C(=O)Nc3ccc(C#CCCO)cc31)[C@H]2c1ccc(O)cc1,-,-,0,-,-
CCOC(=O)C1CCCN(C(=O)c2ccc(S(=O)(=O)Nc3ccccc3OC)cc2)C1 (configuration not stated),0,54,0,0,0
C[C@@H]1CN([C@@H](C)CO)C(=O)Cc2cc(NC(=O)Nc3ccc(C(F)(F)F)cc3)ccc2O[C@@H]1CN(C)Cc1ccc(Oc2ccccc2)cc1,0,-,0,0,-
COC(=O)C(C)(C)NC(=O)c1cccs1,0,124,0,0,0
COc1ccc(NC(=O)N(C)C[C@H]2Oc3ccc(NC(=O)Nc4ccccc4)cc3C(=O)N([C@@H](C)CO)C[C@@H]2C)cc1,0,-,0,0,-
O=C(COc1ccccc1)Nc1nnc(S(=O)(=O)N2CCCC2)s1,0,0,0,0,-
C[C@@H]1CCCCO[C@H](CN(C)C(=O)Nc2ccccc2)[C@H](C)CN([C@H](C)CO)C(=O)c2cc(NC(=O)Nc3ccc(F)cc3)ccc2O1,0,-,0,-,-
C[C@@H]1CN([C@H](C)CO)C(=O)c2cc(NC(=O)NC3CCCCC3)ccc2O[C@@H](C)CCCCO[C@H]1CN(C)Cc1ccc2c(c1)OCO2,0,-,0,-,-
O=C([C@@H]1[C@@H](CO)[C@@H]2Cn3c(ccc(C4=CCCC4)c3=O)[C@H]1N2C(=O)c1ccncc1)N1CCOCC1,-,-,0,0,-
CC(=O)NCCN1C(=O)C2C3c4ccccc4C(c4ccccc43)C2C1=O (configuration not stated),0,76,0,0,0
SMILES,miR122 inh,NSD2 inh,PglD DTNB,Statin myotox sup,Alpha artifact
CN1C(=O)C(=O)/C(=C(/O)c2ccccc2)C1c1ccccc1 (configuration not stated),-,59,0,0,0
O=C(Nc1ccc(Cl)cc1C(F)(F)F)c1ccccc1Cl,-,0,-,-,-
O=C1Cc2ccccc2C(=O)N1c1ccccc1,0,86.3,0,0,0
C[C@@H](NC(=O)C[C@@H]1C=C[C@H](NC(=O)C2CCC2)[C@H](CO)O1)c1ccccc1,-,-,0,0,-
Cc1ccc(NC(=O)CSc2nnc(CN3CCOCC3)n2C)cc1C,0,0,-,0,-
Fc1ccc(NC(=S)Nc2ccc3nccnc3c2)cc1,-,105,-,-,0
O=C(NCc1ccco1)c1scc2c1OCCO2,0,90.1,0,-,0
CCN(CC)CCNC(=O)c1cccc(NC(=O)C(=O)c2cc(Br)ccc2NC(C)=O)c1,0,57,0,0,0
